Source: PubChem BioAssay (NCI)
Compounds without any hit were thinned out: in the full panel of roughly 83,000, 20% have a hit.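 Plates (96-well) were seeded with cells, treated with compound at one concentration, and incubated for 48 hours before percent growth was determined.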 Activity calls are given as the source filed them. The calls were made as follows: active = growth percent below 10; inactive = the rest.

What was measured:
Test in all cases: NCI-60 one-dose screen, 48 h (100 = growth as untreated, 0 = no growth, -100 = all killed)
Conditions in all cases: 10 µM unless noted
SK-MEL-2 melanoma = tested on: SK-MEL-2 melanoma
EKVX NSCLC = tested on: EKVX NSCLC
SN12C renal = tested on: SN12C renal
TK-10 renal = tested on: TK-10 renal
ACHN renal = tested on: ACHN renal
CAKI-1 renal = tested on: CAKI-1 renal
A498 renal = tested on: A498 renal
CCRF-CEM leukemia = tested on: CCRF-CEM leukemia
MOLT-4 leukemia = tested on: MOLT-4 leukemia
UO-31 renal = tested on: UO-31 renal

Measured: growth

O=C(O)[C@@H]1c2ccccc2-c2ccccc2[C@H]1C(=O)O
inactive: SK-MEL-2 melanoma 123% | EKVX NSCLC 100% | SN12C renal 99.6% | TK-10 renal 105% | ACHN renal 98.7% | CAKI-1 renal 96.5% | A498 renal 96.6% | CCRF-CEM leukemia 87.1% | MOLT-4 leukemia 107%

CC(C)CCC[C@@H](C)[C@H]1CC[C@H]2[C@@H]3CC=C4C[C@@H](C(C(=O)O)C(=O)O)CC[C@]4(C)[C@H]3CC[C@]12C
active: SK-MEL-2 melanoma -58.5% | EKVX NSCLC -32.4% | UO-31 renal -53.4% | TK-10 renal -52% | ACHN renal -17.7% | CAKI-1 renal -51% | A498 renal -84.4% | CCRF-CEM leukemia -24.3% | MOLT-4 leukemia -56.2%

Cc1cc2c(O)c(-c3cc(Cl)ccc3Cl)c3sc(=O)oc3c2cc1C
inactive: SK-MEL-2 melanoma 74% | EKVX NSCLC 94.6% | UO-31 renal 85.3% | TK-10 renal 113% | ACHN renal 79.8% | CAKI-1 renal 53.9% | A498 renal 30.1% | CCRF-CEM leukemia 53.8% | MOLT-4 leukemia 40.6%

Cc1c(-c2nc3ccc(F)cc3c(=O)[nH]2)c2ccccc2n1C
active: A498 renal -12.8%
inactive: SK-MEL-2 melanoma 45.6% | EKVX NSCLC 57.5% | UO-31 renal 53.7% | TK-10 renal 83.5% | ACHN renal 36% | CAKI-1 renal 40.8% | CCRF-CEM leukemia 15.6% | MOLT-4 leukemia 23%

COc1cc2c(c(OC)c1OC)C(=O)CC(c1cccc(NC(=O)c3ccc(Br)cc3)c1)O2 (stereo unspecified)
inactive: EKVX NSCLC 74.3% | UO-31 renal 34.9% | TK-10 renal 61.7% | ACHN renal 52.4% | CAKI-1 renal 46.2% | A498 renal 36.2%
active: SK-MEL-2 melanoma 8.79% | CCRF-CEM leukemia 2.95% | MOLT-4 leukemia -11.5%

COc1ccc2nc3ccc(OC)cc3c(SCCCN)c2c1
inactive: SK-MEL-2 melanoma 110% | EKVX NSCLC 87.1% | UO-31 renal 53.3% | TK-10 renal 114% | ACHN renal 43.7% | CAKI-1 renal 74.1% | A498 renal 83.2% | CCRF-CEM leukemia 10.5%
active: MOLT-4 leukemia -5.22%

CN(CCn1sc(=O)n(Cc2ccccc2)c1=O)Cc1ccc2c(Cl)cc(Cl)c(O)c2n1
inactive: SK-MEL-2 melanoma 66.9% | EKVX NSCLC 35.9% | TK-10 renal 63.7% | ACHN renal 27.8% | CAKI-1 renal 46.4% | A498 renal 68.4% | CCRF-CEM leukemia 27.6% | MOLT-4 leukemia 27.7%
active: UO-31 renal -11.7%

Cc1ccc(/C=C2\CN(C(=O)OC(C)(C)C)C/C(=C\c3ccc(C)cc3)C2=O)cc1
active: CCRF-CEM leukemia 3.02%
inactive: SK-MEL-2 melanoma 83.8% | EKVX NSCLC 84.3% | UO-31 renal 66.9% | TK-10 renal 87% | ACHN renal 20.3% | CAKI-1 renal 61% | A498 renal 67.6% | MOLT-4 leukemia 34.7%

N#Cc1c(N)nnn1Cc1cc(=O)oc2c1ccc1ccccc12
inactive: SK-MEL-2 melanoma 94.6% | EKVX NSCLC 76.1% | SN12C renal 94.2% | TK-10 renal 115% | ACHN renal 97.6% | CAKI-1 renal 98% | A498 renal 89.7% | CCRF-CEM leukemia 90.9% | MOLT-4 leukemia 89%

Cc1cc(Cl)ccc1NC(=O)c1cc2ccccc2cc1O
inactive: EKVX NSCLC 44.2% | MOLT-4 leukemia 17.7%
active: SK-MEL-2 melanoma -2.55% | UO-31 renal -2.52% | TK-10 renal -0.787% | ACHN renal 8.67% | CAKI-1 renal -5.76% | A498 renal -12.8% | CCRF-CEM leukemia 8.07%

COC(=O)c1cc(-c2ccc(OC)cc2)[nH]c1N/N=C/c1c(Cl)cccc1Cl
inactive: SK-MEL-2 melanoma 52.9% | EKVX NSCLC 20.1% | UO-31 renal 27.9% | TK-10 renal 47.8% | ACHN renal 39.3% | CCRF-CEM leukemia 12.2% | MOLT-4 leukemia 12.4%
active: CAKI-1 renal -5.7% | A498 renal -2.53%

COc1ccc2c(c1)[n+]([O-])c(C(=O)/C=C/C=C(\Cl)c1cc(OC)c(OC)c(OC)c1)c(C)[n+]2[O-]
inactive: SK-MEL-2 melanoma 47.2% | SN12C renal 78.1% | UO-31 renal 107% | TK-10 renal 89.2% | ACHN renal 44.7% | CAKI-1 renal 79.1% | A498 renal 96.6% | CCRF-CEM leukemia 99.8% | MOLT-4 leukemia 96.1%

Cc1ccc(NC(=S)NNC(=S)NNc2ccccc2)cc1C
inactive: SK-MEL-2 melanoma 91.2% | SN12C renal 101% | UO-31 renal 77.2% | TK-10 renal 104% | ACHN renal 99.1% | CAKI-1 renal 95% | A498 renal 93.7% | CCRF-CEM leukemia 44.4% | MOLT-4 leukemia 45%

N#CC1=C(N)Oc2c(sc3c(Br)cccc23)C1c1ccc(F)cc1 (stereo unspecified)
active: MOLT-4 leukemia 5.38%
inactive: SK-MEL-2 melanoma 37% | SN12C renal 27.4% | UO-31 renal 34.4% | TK-10 renal 43.1% | ACHN renal 30.7% | CAKI-1 renal 46.6% | A498 renal 17.8% | CCRF-CEM leukemia 18.4%

CC(=O)c1cc(O)c2ccccc2c1O
inactive: SK-MEL-2 melanoma 103% | SN12C renal 105% | UO-31 renal 67% | TK-10 renal 148% | ACHN renal 85.1% | CAKI-1 renal 85.7% | A498 renal 133% | MOLT-4 leukemia 107%
active: CCRF-CEM leukemia -10.5%

CC1Cc2c(Cl)ncnc2N(C)c2ccc(F)cc21 (stereo unspecified)
inactive: SK-MEL-2 melanoma 110% | SN12C renal 106% | UO-31 renal 79.6% | TK-10 renal 98.9% | ACHN renal 103% | CAKI-1 renal 91% | A498 renal 101% | CCRF-CEM leukemia 95.6% | MOLT-4 leukemia 89.2%

Clc1ccc2c(c1)N(c1ncnc3ccc(-c4cnc5[nH]ncc5c4)cc13)CC2
inactive: SK-MEL-2 melanoma 48.3% | SN12C renal 19.5% | TK-10 renal 13.9% | ACHN renal 13% | CAKI-1 renal 11% | CCRF-CEM leukemia 31.9%
active: UO-31 renal 4.18% | A498 renal -45.2% | MOLT-4 leukemia 3.68%

COC(=O)[C@]1(C)CCC[C@]2(C)[C@H]3C[C@H]4C(C(C)C)=C[C@]3(CC[C@H]21)[C@H]1[C@@H]4[C@@H](OCCC#N)CC[C@@H]1OCCC#N
active: SN12C renal 2.29% | MOLT-4 leukemia 4.3%
inactive: SK-MEL-2 melanoma 28.8% | UO-31 renal 32.6% | TK-10 renal 46.2% | ACHN renal 39.2% | CAKI-1 renal 51.8% | A498 renal 66.8% | CCRF-CEM leukemia 19.1%

COC(=O)/C(CCC=C(C)C)=C1\[C@@H](OC(C)=O)C[C@@]2(C)[C@H]1C[C@@H](O)[C@H]1[C@@]3(C)CC[C@H](NCCN)[C@@H](C)[C@@H]3CC[C@@]12C
inactive: SK-MEL-2 melanoma 92.6% | SN12C renal 81.2% | UO-31 renal 69.4% | TK-10 renal 101% | ACHN renal 99.6% | CAKI-1 renal 88.3% | A498 renal 94.4% | CCRF-CEM leukemia 79.4%
active: MOLT-4 leukemia -13.2%

Cc1cccc2c1NC(=O)C2(c1ccc(O)cc1)c1ccc(O)cc1
inactive: SK-MEL-2 melanoma 89.2% | SN12C renal 11.2% | UO-31 renal 89.2% | TK-10 renal 28.8% | ACHN renal 78.5% | CAKI-1 renal 94.1% | A498 renal 81.5% | CCRF-CEM leukemia 71.2% | MOLT-4 leukemia 84.2%

CCN(c1ccc(Cl)cc1)c1nc(-c2ccc([N+](=O)[O-])cc2)cs1
inactive: SK-MEL-2 melanoma 101% | SN12C renal 98.5% | UO-31 renal 71.9% | TK-10 renal 115% | ACHN renal 95.9% | CAKI-1 renal 79.6% | A498 renal 63.8% | CCRF-CEM leukemia 101% | MOLT-4 leukemia 96.9%

CN(C)c1ccc(Nc2cc(-c3cccc(OC(F)(F)F)c3)nc3ccc(N4CCCC4)cc23)cc1
active: CCRF-CEM leukemia 3.82% | MOLT-4 leukemia 2.94%
inactive: SK-MEL-2 melanoma 106% | SN12C renal 40.3% | UO-31 renal 74% | TK-10 renal 95.4% | ACHN renal 97.6% | CAKI-1 renal 89.6% | A498 renal 98.3%

Cn1ccc2c3c(ccc21)CC3=O
inactive: SK-MEL-2 melanoma 126% | SN12C renal 106% | UO-31 renal 107% | TK-10 renal 124% | ACHN renal 111% | CAKI-1 renal 92.3% | A498 renal 92.6% | CCRF-CEM leukemia 111% | MOLT-4 leukemia 88.9%

Fc1cccc(CNc2c3ccccc3nc3ccccc23)c1F
active: A498 renal -0.792%
inactive: SK-MEL-2 melanoma 107% | SN12C renal 49% | UO-31 renal 40.1% | TK-10 renal 89.2% | ACHN renal 30.6% | CAKI-1 renal 45.7% | CCRF-CEM leukemia 62.4% | MOLT-4 leukemia 28.4%

O=C(O)CCCN1C(=O)/C(=C/C(Cl)=C/c2ccccc2)SC1=S
inactive: SK-MEL-2 melanoma 59.3% | TK-10 renal 30.3% | CAKI-1 renal 24.2% | A498 renal 87.5%
active: UO-31 renal -46% | ACHN renal -93.1% | CCRF-CEM leukemia 2.55% | MOLT-4 leukemia 9.65%

Cc1cccc(N2CCN(CC(O)COc3ccc(Cl)cc3)CC2)c1 (stereo unspecified)
inactive: SK-MEL-2 melanoma 89.5% | SN12C renal 95.2% | UO-31 renal 85.3% | TK-10 renal 116% | ACHN renal 93.7% | CAKI-1 renal 84.5% | A498 renal 115% | CCRF-CEM leukemia 97.7% | MOLT-4 leukemia 77.1%

CO/N=C(/C)c1ccc(NC(=O)CSc2nnc(-c3ccncc3)n2-c2ccccc2)cc1
active: UO-31 renal 9.43% | TK-10 renal -15.3%
inactive: SK-MEL-2 melanoma 67.6% | SN12C renal 36.1% | ACHN renal 10.1% | CAKI-1 renal 26.8% | A498 renal 89.7% | CCRF-CEM leukemia 91.6% | MOLT-4 leukemia 92.2%

O=C(/C=C/c1cn(-c2ccccc2)nc1-c1ccc([N+](=O)[O-])cc1)c1ccc(Cl)cc1
inactive: SK-MEL-2 melanoma 96.2% | SN12C renal 50.5% | UO-31 renal 41.2% | TK-10 renal 14.1% | ACHN renal 52.3% | CAKI-1 renal 31.9% | A498 renal 78.5% | CCRF-CEM leukemia 38% | MOLT-4 leukemia 38%
